Compounds with a hit are over-represented: about 2% of the library has one in this group of screens.
Wee1 degr inh: Wee1 degradation inhibitors, primary screen, cell-based, HeLa, Wee1K328M-luciferase, luminescence. Wee1-like protein kinase (Homo sapiens), P30291. HeLa Luc-Wee1K328M stability; 100% = proteasome inhibitor MG132 effect. reporter increase, % at 5 µM. actives 1.2% (n = 220,000);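 active means activation above the mean of all tested compounds plus 3 SD, set per screening run, cut at about 8.8% in these data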;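 further: cells exposed to compound for 20 h before luminescence read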
Target sequence (P30291 whole entry K328M): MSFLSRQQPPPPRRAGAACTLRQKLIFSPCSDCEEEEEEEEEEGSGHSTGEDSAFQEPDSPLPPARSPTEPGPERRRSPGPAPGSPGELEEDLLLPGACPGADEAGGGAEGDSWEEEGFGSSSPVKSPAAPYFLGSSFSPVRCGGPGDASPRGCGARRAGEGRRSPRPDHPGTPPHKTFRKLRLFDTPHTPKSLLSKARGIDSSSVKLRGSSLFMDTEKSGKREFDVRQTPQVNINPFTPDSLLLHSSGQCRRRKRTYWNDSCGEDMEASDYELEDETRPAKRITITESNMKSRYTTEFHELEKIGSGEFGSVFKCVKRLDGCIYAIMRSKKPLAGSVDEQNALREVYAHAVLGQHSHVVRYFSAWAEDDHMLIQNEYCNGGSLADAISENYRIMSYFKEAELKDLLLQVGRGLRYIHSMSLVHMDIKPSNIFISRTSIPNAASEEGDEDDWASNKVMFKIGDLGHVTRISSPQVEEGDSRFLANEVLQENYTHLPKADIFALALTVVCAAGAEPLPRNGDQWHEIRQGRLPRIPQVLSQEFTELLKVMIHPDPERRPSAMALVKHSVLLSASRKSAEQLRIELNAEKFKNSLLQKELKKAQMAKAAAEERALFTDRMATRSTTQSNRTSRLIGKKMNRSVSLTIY
Arbovirus inh: antivirals against arbovirus infection, primary screen, cell-based, full library, 10K replicate subset. arbovirus infection cell-based antiviral screen. inhibition, % at 10 µM. actives 0.37% (n = 200,000). AID 1251, 2008; in the data active means inhibition above about 30%
Hsp70 act: Hsp70 transcriptional activators, primary screen, cell-based, HeLa, Hsp70 promoter luciferase, luminescence, 10 µM | actives 0.04% (n = 200,000) | activation, % at 10 µM | HeLa Hsp70 promoter luciferase reporter; scaled: vehicle 0, proteasome-inhibitor control 100%;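 active means activation above the mean across all tested compounds plus 3 SD, cutoff set per campaign, cut at about 5.5% in these data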
HMGR II inh: inhibitors of E. faecalis class II HMGR, primary screen, biochemical, Enterococcus faecalis | HMG-CoA reductase (Enterococcus faecalis, mvaE) | purified E. faecalis HMGR, NADPH absorbance 340 nm kinetic | inhibition, % at 10 µM | actives 0.41% (n = 190,000);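 active means inhibition above a set limit, the median over all tested compounds plus 3 SD, cut at about 9.5% in these data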;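 further: enzyme runs in reverse so mevalonate oxidation gives rising NADPH absorbance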
PKD1 kinase inh: inhibitors of human PKD1 kinase, biochemical, fluorescence polarization. Serine/threonine-protein kinase D1 (Homo sapiens), Q15139. actives 0.056% (n = 200,000). inhibition, % (concentration not given with the values). PKD1 kinase fluorescence polarization assay; in the data active means inhibition above about 50%
Large screens that a line does not name were inactive; ! = not confirmed by another sample.

O=C(N/N=C/c1cccc(F)c1)c1c(O)c2c([nH]c1=O)CCCC2	none
CNS(=O)(=O)c1cccc(C(=O)OCC(=O)Nc2cc(F)ccc2F)c1	none
COCCNS(=O)(=O)c1cc(OC)c(Cl)cc1Cl	none
COC(=O)CNC(=S)NC(=O)c1ccc(C(C)(C)C)cc1	none
O=C(CSCc1ccccc1)N1CCN(c2ccccc2)CC1	Wee1 degr inh 9.0
O=C1C2C3C=CC(C2C(=O)N1c1ccccc1O)C1C2C(=O)N(c4ccccc4O)C(=O)C2C31 (configuration not stated)	Wee1 degr inh 8.8
CSC(=NC#N)N1CCN(c2cccc(Cl)c2)CC1	none
Cc1cc(C)c(S(=O)(=O)N2CCOC2CNC(=O)C(=O)NCCCn2ccnc2)c(C)c1 (configuration not stated)	none (no result: Arbovirus inh, Hsp70 act, HMGR II inh, PKD1 kinase inh)
CCN(CC(=O)Nc1cccc(C(C)=O)c1)S(=O)(=O)c1ccccc1	none
COCCCn1c(C)c(C(C)=O)cc(NC(=O)c2ccccc2)c1=O	HMGR II inh 11
COc1cc(/C=N/NC(=O)COc2c(C)cc([N+](=O)[O-])cc2C)ccc1OC(=O)c1ccccc1Br	none
Cn1c(=O)c2c(ncn2CC(=O)OCC(=O)Nc2ccccc2)n(C)c1=O	HMGR II inh 10
COC(=O)c1ccc(CNC(=O)COC(=O)C2CCC(C(C)(C)C)CC2)cc1 (configuration not stated)	none
Cc1ccc(C(=O)Nc2cccnc2)cc1S(=O)(=O)N1CCCCC1	none
Cn1cc(-c2nnc(-c3ccccc3)o2)c2ccccc21	Wee1 degr inh 10
O=S(=O)(c1ccc(F)cc1)N1CCCN(c2nccc(C(F)(F)F)n2)CC1	Wee1 degr inh 9.5 (no result: Arbovirus inh, Hsp70 act, HMGR II inh, PKD1 kinase inh)
CCOC(=O)/C(C#N)=C/c1c[nH]c2ccccc12	Wee1 degr inh 10!
CCOc1ccccc1NC(=S)N1CCN(c2nc(-c3ccc(F)cc3)cs2)CC1	none
CCOC(=O)c1cnn(-c2cc(C(C)(C)C)nc3c(-c4ccccc4)c(C)nn23)c1N	none
CCOC(=O)/C=C/C(=O)N1CCN(C(=O)/C=C/C(=O)OCC)CC1	none (no result: Arbovirus inh, Hsp70 act, HMGR II inh, PKD1 kinase inh)
Cc1ccc(Sc2ccc(NC(=O)CCl)cc2)cc1C	none
O=C(CN1C(=O)S/C(=C\C=C\c2ccccc2)C1=O)N1CCOCC1	none (no result: Arbovirus inh, Hsp70 act, HMGR II inh, PKD1 kinase inh)
Cc1cc2nc(-c3ccccn3)c(-c3ccccn3)nc2cc1C	Wee1 degr inh 9.3 (no result: Arbovirus inh, Hsp70 act, HMGR II inh, PKD1 kinase inh)
COc1cc(/C=N/Nc2cc(C)nc(NS(=O)(=O)c3ccc(C)cc3)n2)ccc1O	none
C=CCOc1ccc(Br)cc1/C=C1/SC(=Nc2ccc(C(=O)O)cc2)NC1=O	Arbovirus inh 32
Clc1nc(-c2ccccc2)cc(-c2ccccc2)n1	none
CCOC(=O)c1cnc2ccc(C(=O)OC)cc2c1NCc1ccco1	none
O=C(N/N=C/c1ccc[nH]1)c1ccccc1O	HMGR II inh 10
CCOCCCNS(=O)(=O)c1ccc(NC(=O)N2c3ccccc3Sc3ccccc32)cc1	none
COc1cc(/C=C(\C#N)c2nc3ccc(C)cc3[nH]2)c([N+](=O)[O-])cc1OC	none
Cc1ccc(C)c(Sc2ccc(NC(=O)CCl)cc2)c1	Wee1 degr inh 16
COc1ccc(-c2nnn(CC(=O)N(Cc3ccccc3Cl)C(C(=O)NCC3CCCO3)c3ccco3)n2)cc1OC (configuration not stated)	none
Cc1cccc(NC(=S)NCc2ccc3c(c2)OCO3)c1C	none
COc1cc(/C=N/NC(=O)COc2c(C)cc([N+](=O)[O-])cc2C)ccc1OC(=O)c1ccccc1	HMGR II inh 11
O=C(c1coc(=O)c(Br)c1)N1CCCc2ccccc21	Arbovirus inh 32
S=C(Nc1ccccc1)N1CCN(C/C=C/c2ccccc2)CC1	Wee1 degr inh 10
Cc1ccc(O)c(-c2cc(C(=O)Nc3ccc(S(=O)(=O)Nc4nc(C)cc(C)n4)cc3)[nH]n2)c1	Arbovirus inh 35
O=C(O)C(Cc1ccccc1)N=Cc1c(O)c2ccccc2oc1=O (configuration not stated)	Arbovirus inh 31
CCOC(=O)c1nn(-c2ccccc2F)c(C)c1C(C)=O	HMGR II inh 9.8
Cc1nn(C)c(C)c1/C=N/NC(=O)C(C)(C)Oc1ccc(Cl)cc1	none
Cc1cccc(NC(=O)CSc2ccc(-c3ccc4c(c3)OCO4)nn2)c1C	HMGR II inh 17
Cc1ncsc1C(=O)Nc1nc2c(s1)CC(C)CC2 (configuration not stated)	Wee1 degr inh 9.6
COCCn1c(=O)c2ccccc2c2ccccc2c1=O	none
O=C(c1cc([N+](=O)[O-])ccc1Cl)N1CCN(c2ccccn2)CC1	HMGR II inh 11
Cc1ccc(NC(=O)Cn2c(CCC(=O)O)ccc2-c2cccs2)cc1	none
O=c1cc(N2CCOCC2)c2ccccc2o1	none
Cc1ccc(O)c(-c2cc(C(=O)Nc3ccc(S(=O)(=O)N4CC(C)OC(C)C4)cc3)[nH]n2)c1 (configuration not stated)	none
Clc1cccc(-c2cc3nc4c(c(NCc5ccco5)n3n2)CCCC4)c1	Arbovirus inh 34
C=CCN(CC=C)S(=O)(=O)c1ccc(NC(=S)NC(=O)Cc2ccc(OC)cc2)cc1	none
O=C(/C=C/Nc1ccc(Br)cc1F)c1ccco1	HMGR II inh 9.8
COCCn1c(SC(C)C(=O)Nc2ncc(Cl)cc2Cl)nc2ccccc21 (configuration not stated)	Arbovirus inh 31
Cc1ccc2nc(NC(=O)C3CCCN(S(=O)(=O)c4cnc[nH]4)C3)sc2c1 (configuration not stated)	Arbovirus inh 59
COc1ccc(C(=O)Nc2nc3cc4c(cc3s2)OCCO4)c(OC)c1	none (no result: Arbovirus inh, Hsp70 act, HMGR II inh, PKD1 kinase inh)
C#CCNC(=O)C1=C[C@@H](c2ccc(Br)cc2)C[C@@H](OCCCCO)O1	none
Cc1cc(-n2cc(Br)c(=O)[nH]c2=O)nc(-c2ccccc2)n1	none (no result: Arbovirus inh, Hsp70 act, HMGR II inh, PKD1 kinase inh)
Cc1ccc(NC(=O)c2ccc(F)cc2F)cc1NS(C)(=O)=O	Wee1 degr inh 9.2 (no result: Arbovirus inh, Hsp70 act, HMGR II inh, PKD1 kinase inh)
CNS(=O)(=O)c1cccc(C(=O)OCC(=O)Nc2ccc(Cl)cc2F)c1	Wee1 degr inh 9.8 (no result: Arbovirus inh, Hsp70 act, HMGR II inh, PKD1 kinase inh)
O=C(CSc1ccccc1)Nc1cc(S(=O)(=O)N2CCOCC2)ccc1N1CCOCC1	none
O=C(c1ccc([N+](=O)[O-])cc1)N1CCSC1c1ccccc1Cl (configuration not stated)	HMGR II inh 11
N=C1C(c2nc3ccccc3[nH]2)=C(O)CN1C1CCCCC1	none (no result: Arbovirus inh, Hsp70 act, HMGR II inh, PKD1 kinase inh)
COc1cc(/C=N/Nc2cc(C)nc(NS(=O)(=O)c3ccccc3)n2)ccc1O	Wee1 degr inh 10 (no result: Arbovirus inh, Hsp70 act, HMGR II inh, PKD1 kinase inh)
CCCCn1c(=O)nc2n(-c3ccccc3C)c3ccccc3cc-2c1=O	none
Cc1nn(-c2ccccc2)c(Cl)c1/C=N/Nc1ccc(Cl)c(C(=O)O)c1	Arbovirus inh 89
O=[N+]([O-])c1ccc(O)c(C2=NNC(c3ccccc3F)C2)c1 (configuration not stated)	Wee1 degr inh 9.6 (no result: Arbovirus inh, Hsp70 act, HMGR II inh, PKD1 kinase inh)
O=S(=O)(c1ccc(F)cc1)N1CCN(c2ncccn2)CC1	none (no result: Arbovirus inh, Hsp70 act, HMGR II inh, PKD1 kinase inh)
CCC1CCc2c(sc(NC(=O)C3c4ccccc4Oc4ccccc43)c2C(N)=O)C1 (configuration not stated)	none
Cn1c(=O)c2c(ncn2CC(=O)Nc2ccccc2)n(C)c1=O	none
